Shown is part of a subset that was picked to be rich in hits.
Dicer processing: blocks human Dicer maturation of pre-miR-21; cat-ELCCA pre-miR-21 Dicer processing, chemiluminescence; active compounds read high; z-score at 25 µM; 6% of 47,000 active; AID 1347074; in the data active means z-score above about 3, passing the limit was not always enough;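 further: plate controls were vehicle for no effect and no enzyme for full effect; higher signal means more uncleaved substrate so more Dicer inhibition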
Target sequence (Q9UPY3 whole entry, looked up): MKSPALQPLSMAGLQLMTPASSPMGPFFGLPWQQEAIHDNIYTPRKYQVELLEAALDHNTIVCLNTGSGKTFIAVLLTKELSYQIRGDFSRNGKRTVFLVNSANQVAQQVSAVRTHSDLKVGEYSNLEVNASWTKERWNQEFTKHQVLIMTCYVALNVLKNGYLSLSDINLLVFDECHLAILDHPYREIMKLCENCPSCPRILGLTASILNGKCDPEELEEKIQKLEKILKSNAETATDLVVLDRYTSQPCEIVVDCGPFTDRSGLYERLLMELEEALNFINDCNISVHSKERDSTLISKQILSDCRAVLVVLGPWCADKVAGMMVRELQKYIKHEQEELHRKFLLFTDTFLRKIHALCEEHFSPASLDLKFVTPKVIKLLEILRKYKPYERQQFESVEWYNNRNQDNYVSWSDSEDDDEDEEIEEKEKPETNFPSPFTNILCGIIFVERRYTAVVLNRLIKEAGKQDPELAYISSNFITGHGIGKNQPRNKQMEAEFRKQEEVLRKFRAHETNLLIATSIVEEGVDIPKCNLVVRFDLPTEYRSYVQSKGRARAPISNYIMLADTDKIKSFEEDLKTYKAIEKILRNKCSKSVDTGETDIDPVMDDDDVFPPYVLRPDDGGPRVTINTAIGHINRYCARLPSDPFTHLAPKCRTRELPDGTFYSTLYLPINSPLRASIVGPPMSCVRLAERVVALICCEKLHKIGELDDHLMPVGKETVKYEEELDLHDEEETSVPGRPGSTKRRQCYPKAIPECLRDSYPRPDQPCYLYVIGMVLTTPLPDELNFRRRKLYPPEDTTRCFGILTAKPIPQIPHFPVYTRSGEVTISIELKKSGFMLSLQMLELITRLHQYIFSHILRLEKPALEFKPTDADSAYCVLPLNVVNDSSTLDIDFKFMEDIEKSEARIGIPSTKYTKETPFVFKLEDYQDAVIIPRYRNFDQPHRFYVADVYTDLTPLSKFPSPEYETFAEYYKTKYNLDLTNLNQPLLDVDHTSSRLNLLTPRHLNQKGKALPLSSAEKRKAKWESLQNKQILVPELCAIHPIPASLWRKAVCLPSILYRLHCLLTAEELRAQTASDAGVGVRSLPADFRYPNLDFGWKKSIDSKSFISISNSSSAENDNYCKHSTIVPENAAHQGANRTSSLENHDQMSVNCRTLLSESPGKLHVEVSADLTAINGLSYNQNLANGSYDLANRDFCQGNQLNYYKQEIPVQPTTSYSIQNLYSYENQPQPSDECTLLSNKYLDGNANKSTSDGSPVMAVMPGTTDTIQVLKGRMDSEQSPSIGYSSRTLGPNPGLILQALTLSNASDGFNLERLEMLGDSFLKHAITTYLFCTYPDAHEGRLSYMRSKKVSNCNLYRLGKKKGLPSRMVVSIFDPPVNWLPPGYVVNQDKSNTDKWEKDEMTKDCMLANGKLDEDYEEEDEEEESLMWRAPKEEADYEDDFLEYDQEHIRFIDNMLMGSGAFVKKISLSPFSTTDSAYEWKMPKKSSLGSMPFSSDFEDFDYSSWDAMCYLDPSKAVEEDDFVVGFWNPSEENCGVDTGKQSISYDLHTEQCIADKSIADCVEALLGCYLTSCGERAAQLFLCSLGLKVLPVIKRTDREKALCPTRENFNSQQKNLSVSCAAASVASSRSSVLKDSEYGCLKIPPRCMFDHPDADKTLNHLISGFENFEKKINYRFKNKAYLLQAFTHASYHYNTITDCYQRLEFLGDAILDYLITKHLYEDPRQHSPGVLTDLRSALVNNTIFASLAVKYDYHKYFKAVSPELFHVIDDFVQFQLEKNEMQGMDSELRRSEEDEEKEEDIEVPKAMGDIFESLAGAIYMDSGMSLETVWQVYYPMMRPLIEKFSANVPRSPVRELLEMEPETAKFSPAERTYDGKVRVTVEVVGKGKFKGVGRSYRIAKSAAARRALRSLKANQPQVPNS
Active calls of the source: *.

SMILES | Dicer processing
COc1ccc(CCn2c(=O)c3cc4c(=O)n(CCc5ccc(OC)c(OC)c5)c(=O)c4cc3c2=O)cc1OC | 0.62
CCOC(=O)C1=C(C)NC2=C(C(=O)CC(c3ccc(Cl)cc3)C2)C1c1ccc(O)c(OCC)c1 (centres undefined) | 2.1
Cc1ccc(-c2nc3ccc(N)cc3[nH]2)cc1 | 3.1*
Cc1nc(C)c(-c2ccnc(N)n2)s1 | 0.57
Cc1ccc(C(=O)c2sc3nc(C)cc(-c4cccs4)c3c2N)cc1 | -0.51
c1cn(CCCNc2ncnc3sc4c(c23)CCCCC4)cn1 | -0.13
Nc1nc(-c2csc3ccccc23)cs1 | 3.3*
O=C1CC(N2CCN(c3ccccc3)CC2)C=C1Nc1ccc(Cl)cc1 (centres undefined) | 1.9
CSc1nnc2c(n1)OC(c1ccccc1OCC(=O)O)Nc1ccccc1-2 (centres undefined) | 4.5*
CN1C(=O)c2cccc3c(S(=O)(=O)NCC(=O)O)ccc1c23 | 3.1*
CSc1nnc2c(n1)OC(c1ccc(Br)cc1)Nc1ccccc1-2 (centres undefined) | 5.4*
COc1ccc(/C=C2/N=C(c3ccccc3)N(Cc3ccc(F)cc3)C2=O)cc1 | 3.9*
CCSCCOC(=O)C1=C(C)NC2=C(C(=O)CCC2)C1c1cccc(F)c1 (centres undefined) | 3.1*
CC(C)(C)OC(=O)NCC(=O)NNC(=S)Nc1ccccc1 | -0.45
O=C(c1ccc(F)cc1)C(C(=O)N1CCN(C/C=C/c2ccccc2)CC1)n1ccccc1=O (centres undefined) | -0.72
Cc1ccc(S(=O)(=O)Nc2cc(Cl)c3oc4c(c3c2)C(=O)CCC4)c(C)c1 | 3.1*
O=C(Nc1ccccc1)c1sc2ccccc2c1Cl | -1.5
Cc1ccc(S(=O)(=O)Nc2ccc(Cl)cc2SCc2ccccc2)cc1 | 0.6
COc1cccc(C(=O)Nc2nc(SCc3ccc(Cl)cc3)n[nH]2)c1 | -0.48
COc1ccc(-c2csc(S(C)=O)c2C#N)cc1 (centres undefined) | 0.1
O=C(c1nn2c(C(F)(F)F)cc(-c3ccccc3)nc2c1Cl)N1CCOCC1 | -0.1
Cc1oc(-c2ccc(Cl)cc2)cc1C(=O)/C=C/N(C)C | 0.59
CCc1n(CC)c2ccccc2[n+]1CC(O)COc1ccccc1OC (centres undefined) | 0.58
N#CCSc1nnc(-n2cccc2)s1 | -0.71
COc1ccc(-c2nc3n(n2)C(c2cccc(OC)c2OC)C2=C(CC(C)(C)CC2=O)N3)cc1 (centres undefined) | 2.3
SMILES | Dicer processing
O=c1c(C=Nc2ccccc2)c(O)c2cccc3c2n1CCC3 | 0.75
O=C(Nc1cccc2cccnc12)C(Cl)(Cl)Cl | -0.2
COCCOC(=O)C1=C(C)NC2=C(C(=O)CC(c3ccccc3)C2)C1c1cccc(OC)c1OC (centres undefined) | 7.2*
CCCS(=O)(=O)C/C(N)=N/OC(=O)c1ccc(Cl)cc1 | -0.54
N#Cc1nc(-c2ccc(C(F)(F)F)cc2)oc1N | 0.77
CC(=O)Nc1cc(N2CCOCC2)c(F)cc1[N+](=O)[O-] | -1.3
Cn1c(N)c(C(=O)N/N=C/c2ccccc2)sc1=S | -0.88
N#Cc1c(C(F)(F)F)cc(-c2ccccc2)nc1SCC(N)=O | 0.19
C#CCSc1nnnn1-c1ccc(C)cc1C | -0.94
O=C(O)CN1C(=O)c2cccc3cccc(c23)C1=O | 3.7*
CCCCc1c(C)nc(SC)[nH]c1=O | 5.3*
Oc1ccc(Nc2nc(-c3ccccc3)nc3ccccc23)cc1 | 2.2
COc1ccc(OC)c(-c2noc(CSc3nc4ccccc4[nH]3)n2)c1 | 0.06
Cc1onc(-c2c(Cl)cccc2Cl)c1NC(=O)NC(C)C | 0.43
Cc1ccccc1OCc1nnc2c3cnn(Cc4ccccc4)c3ncn12 | 0.11
CSc1nc2c(Cl)cccc2c2c1c(=O)[nH]n2C | 3.6*
O=C(O)c1cc(Cl)ccc1Sc1ccccc1CO | -1.5
CCOC(=O)c1nn(-c2ccccc2)c(=O)c2c(N)c(C#N)ccc12 | -3.2
Cc1c(C)c(C)c(NC(=O)/C=C/C(=O)O)c(NC(=O)/C=C/C(=O)O)c1C | -1.4
COc1ccc2nc(/N=C/c3ccccc3[N+](=O)[O-])sc2c1 | 0.84
O=C(O)c1ccc(NC2SC(=O)N(c3ccccc3)C2=O)cc1 (centres undefined) | -0.52
Cc1onc(-c2ccccc2)c1CNS(=O)(=O)c1ccc(-c2cnco2)cc1 | -0.38
O=C(CSCc1csc2ccccc12)NCc1ccc2c(c1)OCO2 | -0.3
COC(=O)c1nc2nc(C)cc(C)n2n1 | 2.8
Cn1c(=O)c2c(nc(Sc3ccccc3)n2Cc2ccc(Cl)cc2Cl)n(C)c1=O | 1.3
SMILES | Dicer processing
Cc1nc2c(nc(C)n2-c2ccccc2)s1 | 1.2
CC1=C(C(=O)OCCOc2ccccc2)C(c2ccc3c(c2)OCO3)C2=C(CCCC2=O)N1 (centres undefined) | 0.59
CCOC(=O)c1cnn(-c2ccccc2)c1NC(=O)Nc1cccc(Cl)c1 | -0.56
CC(C)(C)c1ccc(-c2ncc(-c3cccc([N+](=O)[O-])c3)s2)cc1 | 0.03
O=C(c1nc2nc(-c3ccc(Cl)cc3)cc(C(F)(F)F)n2n1)N1CCOCC1 | 2.8
COC(=O)c1nn(-c2ccccc2)c(=O)c2c(NC(C)=O)sc(C)c12 | -1.5
CCOC(=O)c1c(NC(=O)C(Cl)(Cl)Cl)nc(SC)n1-c1ccccc1OC | -1.7
C#Cc1cccc(-n2nnc(-c3ccccc3)c2C)c1 | 0.21
CSc1nnc2c(n1)OC(C)=Nc1ccc(Br)cc1-2 | 1.9
COC(=O)COc1ccc2c(=O)c(Oc3ccccc3Br)c(C(F)(F)F)oc2c1 | 3.5*
C=CCn1nc2sc3ccccc3n2c(=O)c1=O | 1.1
O=C1CSCC(=O)N1c1ccc(F)c(F)c1F | 0.54
CSC(=NC(C)(C)CO)Nc1c(C)cccc1C | 4.8*
CC1(C)CC(=O)C2=C(C1)Nc1ncnn1C2c1ccccc1 (centres undefined) | 1.9
COc1nccnc1NS(=O)(=O)c1ccc(NCc2cc(Br)ccc2O)cc1 | 6.3*
Cc1ccc(C)n1-c1ccc(SCC(=O)O)cc1 | 2
C=CCNc1nc2c(c(=O)[nH]c(=O)n2C)n1CC | 3.2*
CSc1ccc(-c2ncnn2-c2cccc(Cl)c2)cc1 | 0.28
CCOC(=O)c1c(NC(=O)CSc2nnc3c(n2)[nH]c2ccccc23)sc2c1CCCC2 | 0.97
CC(Nc1ccc(C(F)(F)F)cc1[N+](=O)[O-])c1ccccc1 (centres undefined) | 1
CSc1ccccc1NC(=O)C1CC(c2cccc(Br)c2)=NO1 (centres undefined) | -0.87
CSc1nc(C)nc(Sc2cccc(C(F)(F)F)c2)c1C#N | -1.8
CC1CCN(c2oc(-c3ccc(F)cc3)nc2S(=O)(=O)c2ccccc2)CC1 | -0.53
CCSCCOC(=O)C1=C(C)NC2=C(C(=O)CCC2)C1c1ccc(C(=O)OC)cc1 (centres undefined) | 0.4
O=C1CC(c2ccco2)CC2=C1C(c1ccccc1)n1nc(C(F)(F)F)nc1N2 (centres undefined) | 0.25
Cc1ccccc1Nc1nc(C2(C)CC(C(C)C)C(=O)O2)cs1 (centres undefined) | -0.01
CC(C)C12CN3CC(C(C)C)(CN(C1)C3c1cc(Br)ccc1O)C2=O (centres undefined) | 0.49

Screens: PubChem BioAssay, Center for Chemical Genomics, University of Michigan
